Inconclusive results are not listed. Active and inactive are the calls of the source. Calls come from the whole dose curve; as a rule, active = well fitted cell-killing curve with a large enough effect in the repeat runs; inconclusive = weak or mixed curves, or effect the other way; inactive = flat fitted curve, though single readings scatter.
% is set by controls: 0 for no effect and ±100 for the full control effect.

The experiment is described as follows: qHTS RealTime-Glo MT Cell Viability Assay in HEK293 cells - 40 hour (AID 1224874). Note: nearly all actives have a fitted effect of over 50% in size. The note with it: RealTime-Glo luminescence; max response: stronger effect = lower value. The source says:
U.S. Tox21 Program National Center for Advancing Translational Sciences [NCATS] NIH Chemical Genomics Center [NCGC] U.S. Environmental Protection Agency [EPA] National Institutes of Environmental Health Sciences [NIEHS] National Toxicology Program [NTP] U.S. Food and Drug Administration [FDA] Tox21 Assay Overview: Measure of cell viability is critical in the cell-base assay. Analysis of cell viability is necessary for the characterization of cell responses to cytotoxic drugs and environmental stress. A RealTime-Glo MT Cell Viability Assay to monitor cell viability in real time of continues cell culture during 40 hours of compound treatment was used to screen Tox21 10K library compounds in Hek293 cells. The RealTime-Glo MT Cell Viability Assay is a nonlytic, homogeneous, bioluminescent method to measure cell viability in real time using a simple, plate-based method. The assay involves adding NanoLuc luciferase and a cell-permeant prosubstrate to cells in culture. Viable cells reduce the proprietary prosubstrate to generate a substrate for NanoLuc luciferase. This substrate diffuses from cells into the surrounding culture medium, where it is rapidly used by the NanoLuc Enzyme to produce a luminescent signal. The signal correlates with the number of viable cells, making the assay well suited for cytotoxicity studies.
Tox21 Assay Protocol Summary: The mixture of Hek293 cell suspension and reagents were dispensed at 600cells/6 ul/well in 1536-well tissue culture treated black solid bottom plates using a Multidrop dispenser. After the assay plates were incubated at a 37 C/5% CO2 incubator for 5 hours, 23 nL of compounds dissolved in DMSO, positive and negative controls was transferred to the assay plate by a pintool work station. The plates were incubated at 37 C for 40 hours. The luminescence intensity were measured at 0h, 8h, 16h, 24h, 32h and 40h time points using ViewLux plate reader during compound treatment.
For orientation: Quantitative high-throughput screening tests each substance at several concentrations.
Consider `COCCOC(=O)CC#N`, for which the max response was 1.9% (inactive).

Consider `CCC(=O)/C=C/c1ccc(OC)cc1`, for which the max response is -0.0895% (inactive).

Take `CC1CCN(CCCC(=O)c2ccc(F)cc2)CC1`: the max response was -2.98% (inactive).

For the compound `FC(F)(F)C(F)(F)C(F)(F)C(F)(F)C(F)(F)C(F)(F)C(F)(F)C(F)(F)C(F)(F)C(F)(F)F`, the max response is -1.44% (inactive).

For `N#CCc1ccccc1[N+](=O)[O-]`, the max response was 9.34% (inactive).

Consider `O=C(O)c1ccccc1-c1ccc(C(F)(F)F)cc1`, for which the max response is 7.22% (inactive).

Consider `C=C(C)C(=O)OCCC(C)OC(=O)C(=C)C` (stereo not given), for which the max response is 8.52% (inactive).

For the compound `NS(=O)(=O)c1cc2c(cc1Cl)NC(CSCc1ccccc1)=NS2(=O)=O`, the max response was -0.803% (inactive).

Turning to `CCCc1ccccc1O`, the max response was -8.16% (inactive).

`CCOC(=O)Cn1c(=O)sc2cccc(Cl)c21`: the max response was -10.9% (inactive).

For `NCCNC(=O)c1ccc(Cl)cn1`, the max response is 0.469% (inactive).

Regarding `COc1cccc(Br)c1`, the max response is -10% (inactive).

For `OC1OC[C@@H](O)[C@H](O)[C@H]1O` (stereo not given in full), the max response was 0.611% (inactive).

Turning to `NS(=O)(=O)c1cc2c(cc1C(F)(F)F)NC(Cc1ccccc1)NS2(=O)=O` (stereo not given), the max response is -7.67% (inactive).

For `O=c1[nH]c(=O)n([C@H]2O[C@H](CO)[C@@H](O)[C@@H]2O)cc1/C=C\Br`, the max response is 3.79% (inactive).

As for `CO`, the max response was 3.26% (inactive).

With `CCCCc1ccc2cccc(S(=O)(=O)O)c2c1`, the max response is 3.37% (inactive).

For the compound `COC(=O)C1=C(C)NC(C)=C(C(=O)OCC(C)=O)C1c1ccccc1[N+](=O)[O-]` (stereo not given), the max response is -9.05% (inactive).

Consider `Cc1cc(C)cc(OCC2CNC(=O)O2)c1` (stereo not given), for which the max response is 2.49% (inactive).

Regarding `CC(C)COC(=O)C(C)C`, the max response was 3.76% (inactive).

Consider `CCC(C(=O)NC(N)=O)c1ccccc1` (stereo not given), for which the max response was 5.63% (inactive).

Consider `C=C[Si](OC)(OC)OC`, for which the max response was 16.1% (inactive).

As for `C=CCSCC1Nc2cc(Cl)c(S(N)(=O)=O)cc2S(=O)(=O)N1` (stereo not given), the max response is 10.2% (inactive).

For the compound `CN(C)CCOC(c1ccc(Cl)cc1)c1ccccn1` (stereo not given), the max response is 6.99% (inactive).

Take `CCCCCCOC(=O)c1ccccc1O`: the max response is -8.04% (inactive).

Regarding `CCCC=O`, the max response is 6.1% (inactive).

For the compound `NCCN1CCNC1=O`, the max response was 0.993% (inactive).

Regarding `C[N+](C)(C)CC[N+]1(C)Cc2c(Cl)c(Cl)c(Cl)c(Cl)c2C1`, the max response was 7.36% (inactive).

`CCC(C)(C)C1CCC(OC)CC1` (stereo not given): the max response is 21.9% (inactive).

Regarding `CC(C)=CC(=O)O`, the max response was 10.8% (inactive).

Turning to `CCC(=O)c1cccc(Cl)c1`, the max response was 3.96% (inactive).

On to `CCCCNc1ccccc1`, for which the max response is 2.6% (inactive).

Consider `Cc1c(F)cc2c(=O)c(C(=O)O)cn3c2c1CCC3C` (stereo not given), for which the max response is -0.802% (inactive).

Consider `COC(=O)c1ccc(C(=O)OC)c(C(=O)OC)c1`, for which the max response is 1.35% (inactive).

Turning to `C1=C\CC/C=C\CC/C=C\CC/1`, the max response was 24.2% (inactive).

For the compound `Nc1[nH]c(=O)ncc1F`, the max response was 0.113% (inactive).

With `CC(C)[C@H](N)C(=O)OCCOCn1cnc2c(=O)[nH]c(N)nc21`, the max response was 9.28% (inactive).

Turning to `CC(CCO)CCCC(C)(C)O` (stereo not given), the max response is -6.84% (inactive).

As to `OCCN1C[C@H](O)[C@@H](O)[C@H](O)[C@H]1CO`, the max response was 3.53% (inactive).

As to `CC(C)(C)N(CCO)CCO`, the max response was 0.933% (inactive).
